From the antibiotic and cytotoxicity screens of Wong et al. (2023) come the findings set out here.

Structures are written as SMILES. Out of some 39,000 compounds screened, about 3,300 (8.5%) were called active. The full list was thinned out, with actives kept by preference.

The subject of the experiment is HepG2. The experiment is described as follows: cytotoxicity call (relative viability < 0.9). The settings on record: 10 µM.
For `Cc1noc(C)c1S(=O)(=O)N(C)C[C@H]1Oc2ccc(NC(=O)CCC(F)(F)F)cc2CC(=O)N([C@@H](C)CO)C[C@@H]1C`, the cytotoxicity call was “inactive”.

`C[C@@H]1CN([C@@H](C)CO)C(=O)c2cc(C#CC3CC3)cnc2O[C@@H]1CN(C)S(=O)(=O)c1cccc(F)c1`: the cytotoxicity call was “inactive”.

For the compound `C[C@@H]1CN([C@H](C)CO)C(=O)c2cc(NC(=O)Cc3ccccc3)ccc2O[C@@H](C)CCCCO[C@H]1CN(C)C(=O)Nc1ccccc1`, the cytotoxicity call was “active”.

As for `COc1ccc(NC(=O)[C@H]2[C@@H](c3ccc(C)cc3)CC(=O)N2C(=O)OCc2ccccc2)c2ncccc12`, the cytotoxicity call was “active”.

Consider `O=C1CN(S(=O)(=O)Cc2ccccc2)C[C@H]2[C@@H](c3ccc(C#Cc4cccc(F)c4)cc3)[C@H](CO)N12`, for which the cytotoxicity call is “active”.

Consider `C[C@@H]1CN([C@@H](C)CO)C(=O)c2cc(NS(=O)(=O)c3cn(C)cn3)ccc2O[C@@H](C)CCCCO[C@@H]1CN(C)C`, for which the cytotoxicity call was “inactive”.

On to `COc1ccc(NC(=O)N(C)C[C@H]2Oc3ncc(C#CCN(C)C)cc3C(=O)N([C@@H](C)CO)C[C@H]2C)cc1`, for which the cytotoxicity call is “inactive”.

For `C[C@@H]1CN([C@H](C)CO)C(=O)c2cc(NC(=O)Cc3ccccc3)ccc2O[C@@H](C)CCCCO[C@@H]1CN(C)C(=O)CCC(F)(F)F`, the cytotoxicity call is “inactive”.

For `COc1ccc(NC(=O)Nc2ccc3c(c2)C(=O)N([C@H](C)CO)C[C@H](C)[C@@H](CN(C)Cc2ccc(-c4ccccc4)cc2)O3)cc1`, the cytotoxicity call is “inactive”.

For the compound `C[C@@H]1CN([C@H](C)CO)C(=O)c2cc(NS(=O)(=O)c3cccs3)ccc2O[C@@H]1CN(C)Cc1ccncc1`, the cytotoxicity call is “inactive”.

Regarding `C[C@@H]1CCCCO[C@H](CN(C)Cc2ccccc2)[C@@H](C)CN([C@H](C)CO)C(=O)c2cc(NS(=O)(=O)c3ccc(F)cc3)ccc2O1`, the cytotoxicity call is “inactive”.

With `CC[C@@](C)(Nc1n[nH]c(=O)[nH]c1=O)C(=O)O`, the cytotoxicity call was “inactive”.

For the compound `O=C1O[C@H](c2ccccc2)[C@H](c2ccccc2)N2[C@H]1[C@@H](C(=O)N1CCCCCCC1)[C@]1(C(=O)Nc3ccc(C#CCCO)cc31)[C@H]2c1ccc(O)cc1`, the cytotoxicity call is “inactive”.

As to `CC(C)NCC(O)c1ccc(NS(C)(=O)=O)cc1.Cl` (stereo unspecified), the cytotoxicity call was “inactive”.

For the compound `CO[C@H]1CN(C)C(=O)c2cc(NS(=O)(=O)CC(F)(F)F)ccc2OC[C@H](C)N(C(=O)c2ccc3c(c2)OCO3)C[C@H]1C`, the cytotoxicity call was “inactive”.

For the compound `COc1ccc(S(=O)(=O)Nc2ccc3c(c2)C(=O)N([C@@H](C)CO)C[C@H](C)[C@@H](CN(C)C(=O)Nc2ccc(F)cc2)OCCCC[C@@H](C)O3)cc1`, the cytotoxicity call is “active”.

As to `C[C@H](CO)N1C[C@H](C)[C@@H](CN(C)S(C)(=O)=O)Oc2ccc(NC(=O)NC3CCCCC3)cc2CC1=O`, the cytotoxicity call is “inactive”.

As for `COc1ccc(S(=O)(=O)Nc2ccc3c(c2)CC(=O)N([C@@H](C)CO)C[C@H](C)[C@@H](CN(C)S(=O)(=O)c2cccs2)O3)cc1`, the cytotoxicity call is “inactive”.

On to `O=C(N1CCOCC1)[C@@]1(CCS(=O)(=O)c2ccccc2)COC(c2ccc(OCCCO)cc2)=N1`, for which the cytotoxicity call was “inactive”.

Consider `O=C1c2ccccc2-c2nc(-c3ccccc3)cc3cccc1c23`, for which the cytotoxicity call was “inactive”.

As to `N[C@@H](Cn1ccc(=O)c(O)c1)C(=O)O`, the cytotoxicity call is “inactive”.

Consider `COc1ccccc1C#Cc1cnc2c(c1)C(=O)N([C@@H](C)CO)C[C@H](C)[C@H](CN(C)S(=O)(=O)c1cn(C)cn1)O2`, for which the cytotoxicity call is “inactive”.

Turning to `C[C@@H]1CN([C@@H](C)CO)C(=O)c2cccc(NC(=O)CCCCCC(=O)Nc3ccccc3N)c2O[C@H]1CN(C)CC1CCCCC1`, the cytotoxicity call was “inactive”.

In the case of `C[C@H](CO)N1C[C@H](C)[C@@H](CN(C)Cc2ccc(C(=O)Nc3ccccc3N)cc2)Oc2ccc(NS(=O)(=O)c3ccc(Cl)cc3)cc2CC1=O`, the cytotoxicity call is “inactive”.

Regarding `C=CC[C@@H](CC(=O)NCCO)C(=O)N[C@H](COC(=O)[C@H](CC=C)CC(=O)OC(C)(C)C)Cc1c[nH]c2ccccc12`, the cytotoxicity call was “inactive”.

On to `COc1ccc(NC(=O)N(C)C[C@@H]2OCCCC[C@@H](C)Oc3ccc(NS(=O)(=O)c4ccc(C)cc4)cc3C(=O)N([C@H](C)CO)C[C@@H]2C)cc1`, for which the cytotoxicity call is “inactive”.

With `CCCC[C@@H](C)/C=C(C)/C=C(\C)C(=O)NC1=C[C@@](O)(/C=C/C=C/C=C/C(=O)NC2C(=O)CCC2=O)[C@@H]2O[C@@H]2C1=O`, the cytotoxicity call was “active”.

For `C[C@H]1CN([C@@H](C)CO)C(=O)Cc2cc(NC(=O)CCN3CCOCC3)ccc2O[C@H]1CN(C)Cc1ccc(C(=O)Nc2ccccc2N)cc1`, the cytotoxicity call was “inactive”.

Turning to `OCc1ccccc1O[C@@H]1O[C@H](CO)[C@@H](O)[C@H](O)[C@H]1O`, the cytotoxicity call was “inactive”.

With `CCOC(=O)CC(=O)N1CCSC1COc1ccccc1OC` (stereo unspecified), the cytotoxicity call is “active”.

Turning to `CC(C)NC(=O)N(C)C[C@H]1Oc2cc(C#Cc3cccc(F)c3)ccc2S(=O)(=O)N([C@H](C)CO)C[C@H]1C`, the cytotoxicity call was “inactive”.

For the compound `COc1ccc(S(=O)(=O)N(C)C[C@H]2OCCCC[C@H](C)Oc3ccc(NC(=O)NC4CCCCC4)cc3C(=O)N([C@@H](C)CO)C[C@H]2C)cc1`, the cytotoxicity call was “inactive”.

Regarding `CN1CCN(C(=O)C[C@H]2CC[C@H]3[C@@H](COC[C@H](O)CN3C(=O)C3CCCC3)O2)CC1`, the cytotoxicity call is “inactive”.

For `CCNC(=O)[C@@H]1CCCN1C(=O)[C@H](CCCNC(=N)N)NC(=O)[C@H](CC(C)C)NC(=O)[C@@H](COC(C)(C)C)NC(=O)[C@H](Cc1ccc(O)cc1)NC(=O)[C@H](CO)NC(=O)[C@H](Cc1c[nH]c2ccccc12)NC(=O)[C@H](Cc1cnc[nH]1)NC(=O)[C@H]1CCC(=O)N1`, the cytotoxicity call was “inactive”.

Turning to `CC(=O)c1ccc(F)c(Cl)c1`, the cytotoxicity call was “inactive”.

Regarding `CC(=O)O[C@@H]1[C@H](OC(C)=O)N(C(C)=O)C(=O)N1C(C)=O`, the cytotoxicity call is “inactive”.

Turning to `CC(C)NC(=O)N[C@H]1C=C[C@H](CC(=O)NCCCN(C)C)O[C@H]1CO`, the cytotoxicity call is “inactive”.

For the compound `N=C(N=C(N)N)N1CCOCC1`, the cytotoxicity call is “inactive”.

Regarding `CNC[C@@H]1OCCCC[C@@H](C)Oc2ccc(NC(=O)CCCN(C)C)cc2C(=O)N([C@H](C)CO)C[C@H]1C`, the cytotoxicity call was “inactive”.

`Cc1noc(C)c1S(=O)(=O)Nc1ccc2c(c1)C(=O)N([C@H](C)CO)C[C@@H](C)[C@@H](CN(C)Cc1ccc(C(F)(F)F)cc1)OCCCC[C@H](C)O2`: the cytotoxicity call is “active”.

For `C[C@@H]1CCCCO[C@H](CN(C)S(=O)(=O)c2ccc(Cl)cc2)[C@H](C)CN([C@@H](C)CO)C(=O)c2cc(NS(=O)(=O)c3cccs3)ccc2O1`, the cytotoxicity call was “inactive”.

For the compound `CC(C)CC#Cc1ccc2c(c1)O[C@@H](CN(C)C(=O)Cc1ccncc1)[C@@H](C)CN([C@H](C)CO)S2(=O)=O`, the cytotoxicity call was “inactive”.

For the compound `Cc1noc(C)c1S(=O)(=O)Nc1ccc2c(c1)C(=O)N([C@H](C)CO)C[C@H](C)[C@H](CN(C)S(C)(=O)=O)OCCCC[C@@H](C)O2`, the cytotoxicity call is “inactive”.

Consider `Cc1cc(NC(=O)CSc2nnc[nH]2)no1`, for which the cytotoxicity call was “inactive”.

For `COc1ccc(S(=O)(=O)N(C)C[C@@H]2Oc3c(NC(=O)c4cnccn4)cccc3C(=O)N([C@@H](C)CO)C[C@H]2C)cc1`, the cytotoxicity call is “inactive”.

Regarding `Nc1cccc(C2=NCCN2)c1`, the cytotoxicity call is “inactive”.

For the compound `C[C@@H]1CCCCO[C@@H](CN(C)C(=O)Nc2ccc(C(F)(F)F)cc2)[C@H](C)CN([C@@H](C)CO)C(=O)c2cc(NS(=O)(=O)c3cccs3)ccc2O1`, the cytotoxicity call was “inactive”.

Regarding `CN(C)CCN1C(=O)CO[C@H]2CN(C(=O)NCc3cccnc3)C[C@@H]21`, the cytotoxicity call was “inactive”.

Turning to `C[C@@H]1CN([C@@H](C)CO)C(=O)c2cccc(NC(=O)Nc3ccccc3)c2O[C@@H]1CN(C)Cc1ccc(Cl)c(Cl)c1`, the cytotoxicity call was “inactive”.

For the compound `Cc1noc(C)c1NC(=O)Nc1cccc2c1O[C@H](CN(C)S(C)(=O)=O)[C@H](C)CN([C@@H](C)CO)C2=O`, the cytotoxicity call is “inactive”.

For `O=C(Nc1ccc([N+](=O)[O-])cc1Cl)c1cc(Cl)ccc1O`, the cytotoxicity call is “active”.

Consider `Cc1ccc(S(=O)(=O)Nc2ccc3c(c2)C(=O)N([C@H](C)CO)C[C@H](C)[C@@H](CN(C)Cc2ccc4c(c2)OCO4)OCCCC[C@@H](C)O3)cc1`, for which the cytotoxicity call was “inactive”.

Regarding `C[C@@H]1CCCCO[C@H](CN(C)S(=O)(=O)c2cccs2)[C@H](C)CN([C@H](C)CO)C(=O)c2cc(NS(=O)(=O)c3ccc(Cl)cc3)ccc2O1`, the cytotoxicity call is “inactive”.

As for `COCC#Cc1ccc2c(c1)O[C@H](CN(C)S(=O)(=O)c1ccc(C)cc1)[C@@H](C)CN([C@@H](C)CO)S2(=O)=O`, the cytotoxicity call was “inactive”.

Turning to `CO[C@H]1CN(C)C(=O)c2ccc(NC(=O)Nc3ccccc3F)cc2OC[C@H](C)N(Cc2ccccc2C(=O)O)C[C@@H]1C`, the cytotoxicity call is “inactive”.

With `COCC(=O)Nc1ccc2c(c1)[C@@H]1C[C@@H](CC(=O)N3CCOCC3)O[C@@H](CO)[C@@H]1O2`, the cytotoxicity call was “inactive”.

As for `Cc1ccc(S(=O)(=O)N(C)C[C@H]2Oc3ccc(NC(=O)CCN4CCOCC4)cc3C(=O)N([C@@H](C)CO)C[C@H]2C)cc1`, the cytotoxicity call is “inactive”.

On to `C[C@@H]1CN([C@@H](C)CO)C(=O)c2cccc(NC(=O)Nc3ccc(F)cc3)c2O[C@H]1CN(C)Cc1ccc(Cl)c(Cl)c1`, for which the cytotoxicity call is “active”.

Turning to `COc1ccc(/C=C/CN(C/C=C/c2ccc(OC)cc2)CCCCNS(=O)(=O)c2cccc3cnccc23)cc1`, the cytotoxicity call was “active”.

For the compound `NC(=O)CSc1nc(N)cc(N)n1`, the cytotoxicity call is “inactive”.

On to `COc1ccc(S(=O)(=O)N(C)C[C@@H]2OCCCC[C@H](C)Oc3ccc(NC(=O)Nc4ccc(F)cc4)cc3C(=O)N([C@H](C)CO)C[C@@H]2C)cc1`, for which the cytotoxicity call was “inactive”.

Turning to `CCOc1cc2ncc(C#N)c(Nc3ccc(OCc4ccccn4)c(Cl)c3)c2cc1NC(=O)/C=C/[C@H]1CCCN1C`, the cytotoxicity call was “active”.

Take `COc1ccc(CN(C)C[C@@H]2OCCCC[C@@H](C)Oc3ccc(NC(=O)Cc4ccccc4)cc3C(=O)N([C@H](C)CO)C[C@H]2C)cc1`: the cytotoxicity call was “inactive”.

Regarding `NC(=O)CN1CCCCCC1=O`, the cytotoxicity call is “inactive”.

As to `COc1ccc(CN(C)C[C@@H]2Oc3ccc(NS(=O)(=O)c4c(C)noc4C)cc3CC(=O)N([C@H](C)CO)C[C@@H]2C)cc1`, the cytotoxicity call is “inactive”.

On to `Cl.O=C(Nc1ccccc1)OCC(CN1CCCCC1)OC(=O)Nc1ccccc1` (stereo unspecified), for which the cytotoxicity call was “active”.
